Results reported in PubChem BioAssay.
Values joined by “and” are separate entries in the source; they are usually repeats but may differ in a detail not shown here. Identical values can stand only once. Active and inactive are the calls of the source.

Test system: Sonic hedgehog protein (Shh)
Experiment: small-molecule binders of Shh protein, primary screen, biochemical, small-molecule microarray, 635/667 nm fluorescence (AID 1151);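 note: Shh protein binding to compounds spotted on small-molecule microarray slides; score combines spot fluorescence intensity with signal-to-noise across triplicate slides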
Settings: small-molecule microarray binding, 635 nm fluorescence; higher = more signal

| Compound | composite z-score |
| --- | --- |
| CCCNC(=O)OC[C@H]1O[C@H](CCON=C(C)CCN2CCc3nc(-c4ccccc4)c(-c4ccccc4)cc3C2)C=C[C@@H]1Oc1ccc(OC)cc1 | 0.449 |
| C=CC[C@@H](O)c1ccc(O)c(F)c1 | -0.97 and 0.89 |
| C=CCN(Cc1ccccc1)C(=O)C(c1cccs1)N(C(=O)/C=C\C(=O)O)c1c(Cl)cccc1CO (stereo not drawn) | -0.877 and -0.78 |
| CC(C)[Si]1(C(C)C)OCc2cc(CCCc3cc4c(c(CCc5ccccc5)n3)[Si](C(C)C)(C(C)C)OC4)nc(CCc3ccccc3)c21 | 0.405 and 0.595 |
| COC(=O)[C@@]1(Cc2ccc(F)cc2)[C@H]2c3cc(C(=O)N4CCCC4)n(Cc4c(CO)[nH]cc(C)c4=O)c3C[C@H]2CN1C(=O)c1ccccc1 | -0.552 and -0.661 |
| C=CCN(C(=O)C1N(c2ccc(CCO)cc2)C(=O)C2C(C(=O)O)C3C=CC21O3)c1ccc(OC)cc1 (stereo not drawn) | -0.141 and -1.28 |
| C=CCN(C(=O)C1N(CCOCCO)C(=O)C2C(C(=O)O)C3C=CC21O3)C(C)(C)C (stereo not drawn) | -0.783 and -1.34 |
| CCOC(=O)c1ccc(NC(=O)O[C@H]2[C@H](OC(=O)Nc3ccccc3)[C@H](OC(=O)Nc3ccccc3)[C@@H](OC)O[C@@H]2CO)cc1 | 1.17 and 1.63 |
| CC(C)=NOCc1ccc(-c2cn([C@@H]3COC[C@H]3O)nn2)cc1 | 0.169 |
| C[C@@H]1CC[C@H]2C(=O)O[C@H](CN=[N+]=[N-])CN2[C@H]1c1ccc(Br)cc1 | 0.286 and -0.196 |
| C=CCN1C(=O)[C@]2(O[C@H](CCn3cc(CCO)nn3)[C@@H]([Si](C)(C)c3ccc(OC)cc3)[C@@H]2C)c2cc(N3C(=O)c4cccc5cccc3c45)ccc21 | 1.21 and 1.38 |
| CC(CO)N1C(=O)[C@@H]2C3C(=O)OCCC=C[C@H]3OC23C=CCN(Cc2ccccc2)C(=O)[C@@H]13 (stereo partly drawn) | -0.525 and 0.901 |
| C=CCN(C(=O)C1N(c2c(Cl)cccc2CO)C(=O)C2C(C(=O)O)C3C=CC21O3)C(C)(C)C (stereo not drawn) | -1.17 and -0.681 |
| O=C1C[C@]2(c3ccc([N+](=O)[O-])cc3)C(=O)N(Cc3ccccc3)c3cc(CO)ccc3[C@H]2N1C1CCCCC1 | 0.837 and 1.22 |
| C[C@@H](ON=C1[C@H]2CCn3c(=O)n(-c4ccccc4)c(=O)n3[C@H]2[C@H](O)[C@@H]2O[C@H]12)c1cn([C@H](CO)Cc2ccccc2)nn1 | 0.403 |
| C=CCN(CCCC)C(=O)C1N(C(C)(C)CO)C(=O)C2C(C(=O)O)C3C=CC21O3 (stereo not drawn) | -1.07 and -0.475 |
| COC(=O)[C@@]1(Cc2ccccc2)[C@H]2c3cc(C(=O)N(C)C)n(C[C@H](O)CO)c3C[C@H]2CN1C(=O)c1ccccc1 | -0.39 and -1.19 |
| C[C@@H]1CN2[C@@H](CC[C@@H](C)[C@@H]2c2ccc(Br)cc2)C(=O)O1 | 0.486 and 0.218 |
| COC(=O)C1=C(C)N(Cc2ccccc2)[C@]23O[C@](C(=O)OC)(C(=O)N2[C@@H]1c1ccccc1)[C@@H](C(=O)OC)[C@H]3C(=O)OC | -0.652 and 0.611 |
| C=CCN(Cc1ccccc1)C(=O)C1N(c2ccc(CCO)cc2)C(=O)C2C(C(=O)O)C3C=CC21O3 (stereo not drawn) | -1.7 and -1.87 |
| CCOC(=O)C[C@H]1[C@H](OC(=O)c2ccccc2-c2ccccc2)[C@@H](NC(=O)Cc2ccc(OC)cc2)c2cc(OCCCO)ccc2N1C(=O)c1ccc2ccccc2n1 | 0.207 and 0.3 |
| CC(C)CCN1CCc2nc(-c3ccccc3)c3c(c2C1)CO[C@@H](C)C3 | 0.827 |
| CCOC(=O)[C@@H]1CC=C2CC1C(=O)N1CCC[C@@H]1[C@H]2O[Si](C)(C)C(C)(C)C (stereo partly drawn) | -0.085 and -0.0655 |
| COC(=O)[C@@]1(Cc2ccc(OC)cc2)[C@H]2c3cc(C(=O)N(C)C)n(Cc4ccc(O)c(OC)c4)c3C[C@H]2CN1C(=O)c1ccccc1 | 1.02 and -0.291 |
| CO[C@H]1COC(=O)CC=C[C@H](C)[C@H](OC)COC(=O)[C@@H](C)COC(=O)CC=C[C@@H]1C | 1.08 and 1.09 |
| CCOC(=O)C[C@H]1[C@H](OC(=O)c2ccccc2-c2ccccc2)[C@@H](NC(=O)c2ccccc2)c2cc(OCCCO)ccc2N1C(=O)c1ccc2ccccc2n1 | 0.502 and 1.8 |
| C=CCN(CCCC)C(=O)C1N(c2c(Cl)cccc2CO)C(=O)C2C(C(=O)O)C3C=CC21O3 (stereo not drawn) | -0.979 and -1.17 |

Test system: not listed separately
Experiment: E. coli DRC41 culture turbidity changes, primary screen, E. coli filamentation inducer project, strain DRC41, OD650, 48 h (AID 1152);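 note: E. coli MC1000 strain DRC41 lacking acrAB efflux pump and sulA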
Settings: E. coli DRC41 (acrAB sulA), higher = more signal, called active from +8 up or from −8 down

| Compound | z-score |
| --- | --- |
| CC(CO)N1C(=O)[C@@H]2C3C(=O)OCCC=C[C@H]3OC23C=CCN(c2ccc(Cl)cc2)C(=O)[C@@H]13 (stereo partly drawn) | -0.0529 (inactive) and -0.655 (inactive) |
| CCOC(=O)NN=C1C[C@@H](O)[C@@H](O)[C@@H]2[C@@H]3C(=O)N(Cc4ccc5c(c4)OCO5)C(=O)[C@@H]3CC[C@@H]12 | 0.806 (inactive) |
| C=CCN(C(=O)C(c1cccs1)N(C(=O)/C=C\C(=O)O)c1ccc(CCO)cc1)C(C)(C)C (stereo not drawn) | 0.381 (inactive) and -0.0974 (inactive) |
| C=CCN(C(=O)C(c1cccs1)N(C(=O)/C=C\C(=O)O)c1c(Cl)cccc1CO)C(C)(C)C (stereo not drawn) | -0.773 (inactive) and -1.1 (inactive) |
| C=CCN(CCCCC)C(=O)C1N(c2c(Cl)cccc2CO)C(=O)C2C(C(=O)O)C3C=CC21O3 (stereo not drawn) | -0.281 (inactive) and -0.118 (inactive) |
| C=CCN(CCCC)C(=O)C(c1cccs1)N(CCOCCO)C(=O)/C=C\C(=O)O (stereo not drawn) | 1.59 (inactive) and 1.84 (inactive) |
| CCCCCN1CC=CC23O[C@@H]4C=CCCOC(=O)C4[C@H]2C(=O)N(C(C)CO)[C@@H]3C1=O (stereo partly drawn) | 1.5 (inactive) and 0.971 (inactive) |
| COC(=O)[C@H](C)NC(=O)CCC1CC(OC(=O)NCCc2ccc(F)cc2)CC2(CCCC(COC(=O)NCCCN3CCCC3=O)O2)O1 (stereo partly drawn) | -0.184 (inactive) |
| COC(=O)C1=C(C)N(Cc2ccccc2)C2=C(C(C)=O)C[C@@](O)(C(=O)OC)C(=O)N2[C@@H]1c1ccccc1 | 0.125 (inactive) and -0.635 (inactive) |
| C=CCN(CCCCC)C(=O)C(c1cccs1)N(C(=O)/C=C\C(=O)O)c1c(Cl)cccc1CO (stereo not drawn) | -0.316 (inactive) and -0.346 (inactive) |
| CC(C)CON=C1C[C@@H](O)[C@@H](O)[C@@H]2[C@@H]3C(=O)N(c4cccc(Oc5ccccc5)c4)C(=O)[C@@H]3CC[C@H]12 | 0.525 (inactive) |
| C=CCN(C(=O)C(c1cccs1)N(C(=O)/C=C\C(=O)O)C(C)(C)CO)c1ccc(OC)cc1 (stereo not drawn) | 3.97 (inactive) and 3.23 (inactive) |
| CCCNC(=O)OC[C@H]1O[C@H](CCON=C(C)CCN2CCc3nc(-c4ccccc4)c(-c4ccccc4)cc3C2)C=C[C@@H]1Oc1ccc(OC)cc1 | -1.29 (inactive) |
| C=CC[C@@H](O)c1ccc(O)c(F)c1 | -0.024 (inactive) and 1.7 (inactive) |
| C=CCN(Cc1ccccc1)C(=O)C(c1cccs1)N(C(=O)/C=C\C(=O)O)c1c(Cl)cccc1CO (stereo not drawn) | -0.608 (inactive) and -0.244 (inactive) |
| CC(C)[Si]1(C(C)C)OCc2cc(CCCc3cc4c(c(CCc5ccccc5)n3)[Si](C(C)C)(C(C)C)OC4)nc(CCc3ccccc3)c21 | 2.34 (inactive) and -0.836 (inactive) |

| Compound | z-score |
| --- | --- |
| COC(=O)[C@@]1(Cc2ccc(F)cc2)[C@H]2c3cc(C(=O)N4CCCC4)n(Cc4c(CO)[nH]cc(C)c4=O)c3C[C@H]2CN1C(=O)c1ccccc1 | -1.7 (inactive) and -1.76 (inactive) |
| C=CCN(C(=O)C1N(c2ccc(CCO)cc2)C(=O)C2C(C(=O)O)C3C=CC21O3)c1ccc(OC)cc1 (stereo not drawn) | -0.0883 (inactive) and 1.76 (inactive) |
| C=CCN(C(=O)C1N(CCOCCO)C(=O)C2C(C(=O)O)C3C=CC21O3)C(C)(C)C (stereo not drawn) | -0.265 (inactive) and -0.45 (inactive) |
| CCOC(=O)c1ccc(NC(=O)O[C@H]2[C@H](OC(=O)Nc3ccccc3)[C@H](OC(=O)Nc3ccccc3)[C@@H](OC)O[C@@H]2CO)cc1 | 0.473 (inactive) and -0.33 (inactive) |
| CC(C)=NOCc1ccc(-c2cn([C@@H]3COC[C@H]3O)nn2)cc1 | 0.164 (inactive) |
| C[C@@H]1CC[C@H]2C(=O)O[C@H](CN=[N+]=[N-])CN2[C@H]1c1ccc(Br)cc1 | -1.87 (inactive) and -0.609 (inactive) |
| C=CCN1C(=O)[C@]2(O[C@H](CCn3cc(CCO)nn3)[C@@H]([Si](C)(C)c3ccc(OC)cc3)[C@@H]2C)c2cc(N3C(=O)c4cccc5cccc3c45)ccc21 | 0.833 (inactive) and -0.342 (inactive) |
| CC(CO)N1C(=O)[C@@H]2C3C(=O)OCCC=C[C@H]3OC23C=CCN(Cc2ccccc2)C(=O)[C@@H]13 (stereo partly drawn) | 0.697 (inactive) and 0.925 (inactive) |
| C=CCN(C(=O)C1N(c2c(Cl)cccc2CO)C(=O)C2C(C(=O)O)C3C=CC21O3)C(C)(C)C (stereo not drawn) | 1.66 (inactive) and 1.99 (inactive) |
| O=C1C[C@]2(c3ccc([N+](=O)[O-])cc3)C(=O)N(Cc3ccccc3)c3cc(CO)ccc3[C@H]2N1C1CCCCC1 | 0.128 (inactive) and 0.873 (inactive) |
| C[C@@H](ON=C1[C@H]2CCn3c(=O)n(-c4ccccc4)c(=O)n3[C@H]2[C@H](O)[C@@H]2O[C@H]12)c1cn([C@H](CO)Cc2ccccc2)nn1 | 0.328 (inactive) |
| C=CCN(CCCC)C(=O)C1N(C(C)(C)CO)C(=O)C2C(C(=O)O)C3C=CC21O3 (stereo not drawn) | -0.2 (inactive) and -0.302 (inactive) |
| COC(=O)[C@@]1(Cc2ccccc2)[C@H]2c3cc(C(=O)N(C)C)n(C[C@H](O)CO)c3C[C@H]2CN1C(=O)c1ccccc1 | -0.741 (inactive) and -1.44 (inactive) |
| C[C@@H]1CN2[C@@H](CC[C@@H](C)[C@@H]2c2ccc(Br)cc2)C(=O)O1 | -1.42 (inactive) and 0.0426 (inactive) |
| COC(=O)C1=C(C)N(Cc2ccccc2)[C@]23O[C@](C(=O)OC)(C(=O)N2[C@@H]1c1ccccc1)[C@@H](C(=O)OC)[C@H]3C(=O)OC | 0.514 (inactive) and 0.184 (inactive) |
